Assay results: PubChem BioAssay AID1159580 (chemical genetic matrix, 2015)
About 2,000 (36%) of roughly 5,500 compounds were called active. Roughly 18% stayed inconclusive and do not appear here. This is one part of the list. Values without a mark were called inactive. No stated cut-off is given here; in the data, active means normalized growth mostly below about 0.91 (no sharp cut-off); inconclusive means no clear call, values can overlap the other calls; inactive means mostly above about 0.92.

Experiment: chemical genetic growth profiling, strain panel (AID 1159580);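 further: tested at 20 µM; growth read once vehicle control cultures reached saturation at 30 °C; 1 = growth at the plate median or of vehicle wells; lower values mean less growth of the strain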
Settings: growth OD

CC1=C2C(=CO[C@H](C)[C@H]2C)C(=O)C(C(=O)O)=C1O
normalized growth (S. cerevisiae deletion strains, locus YJR066W, strain TOR1, hits give low values): 0.799 (active)
normalized growth (S. cerevisiae deletion strains, locus YKL009W, strain mrt4, hits give low values): 0.936
normalized growth (S. cerevisiae deletion strains, locus YKL068W, hits give low values): 0.972
normalized growth (S. cerevisiae deletion strains, locus YKL085W, strain MDH1 (second series), hits give low values): 0.943
normalized growth (S. cerevisiae deletion strains, locus YKL085W, strain MDH1, hits give low values): 0.943
normalized growth (S. cerevisiae deletion strains, locus YKL160W, strain elf1, hits give low values): 0.95
normalized growth (S. cerevisiae deletion strains, locus YKL190W, strain CNB1, hits give low values): 0.979
normalized growth (S. cerevisiae deletion strains, locus YKR001C, strain vps1, hits give low values): 1
normalized growth (S. cerevisiae deletion strains, locus YKR026C, strain gcn3, hits give low values): 0.979
normalized growth (S. cerevisiae deletion strains, locus YKR091W, strain srl3, hits give low values): 0.986
normalized growth (S. cerevisiae deletion strains, locus YLL001W, strain dnm1, hits give low values): 1
normalized growth (S. cerevisiae deletion strains, locus YLL026W, hits give low values): 0.976
normalized growth (S. cerevisiae deletion strains, locus YLL041C, strain sdh2, hits give low values): 0.98
normalized growth (S. cerevisiae deletion strains, locus YLR027C, strain aat2, hits give low values): 0.981
normalized growth (S. cerevisiae deletion strains, locus YLR039C, strain RIC1, hits give low values): 0.92
normalized growth (S. cerevisiae deletion strains, locus YLR058C, strain SHM2, hits give low values): 0.985
normalized growth (S. cerevisiae deletion strains, locus YLR102C, strain apc9, hits give low values): 0.979
normalized growth (S. cerevisiae deletion strains, locus YLR113W, strain HOG1, hits give low values): 0.709 (active)
normalized growth (S. cerevisiae deletion strains, locus YLR221C, strain rsa3, hits give low values): 0.971
normalized growth (S. cerevisiae deletion strains, locus YLR258W, strain gsy2, hits give low values): 0.96
normalized growth (S. cerevisiae deletion strains, locus YLR262C, strain YPT6 (second series), hits give low values): 0.891
normalized growth (S. cerevisiae deletion strains, locus YLR262C, strain YPT6, hits give low values): 0.918
normalized growth (S. cerevisiae deletion strains, locus YLR268W, strain sec22, hits give low values): 0.974
normalized growth (S. cerevisiae deletion strains, locus YLR320W, strain mms22, hits give low values): 0.94
normalized growth (S. cerevisiae deletion strains, locus YLR330W, strain CHS5, hits give low values): 0.98
normalized growth (S. cerevisiae deletion strains, locus YLR342W, strain FKS1 (second series), hits give low values): 0.931
normalized growth (S. cerevisiae deletion strains, locus YLR342W, strain FKS1, hits give low values): 0.954
normalized growth (S. cerevisiae deletion strains, locus YLR357W, strain rsc2, hits give low values): 1.01
normalized growth (S. cerevisiae deletion strains, locus YLR370C, strain arc18, hits give low values): 0.972
normalized growth (S. cerevisiae deletion strains, locus YLR371W, strain rom2, hits give low values): 1.01
normalized growth (S. cerevisiae deletion strains, locus YLR384C, strain iki3, hits give low values): 0.979
normalized growth (S. cerevisiae deletion strains, locus YLR418C, strain cdc73, hits give low values): 0.95
normalized growth (S. cerevisiae deletion strains, locus YML016C, strain PPZ1, hits give low values): 0.976
normalized growth (S. cerevisiae deletion strains, locus YML032C, strain rad52, hits give low values): 0.984
normalized growth (S. cerevisiae deletion strains, locus YML120C, strain ndi1, hits give low values): 0.975
normalized growth (S. cerevisiae deletion strains, locus YML124C, strain tub3, hits give low values): 0.964
normalized growth (S. cerevisiae deletion strains, locus YMR058W, strain fet3, hits give low values): 1
normalized growth (S. cerevisiae deletion strains, locus YMR078C, strain ctf18, hits give low values): 0.984
normalized growth (S. cerevisiae deletion strains, locus YMR125W, strain sto1, hits give low values): 0.996
normalized growth (S. cerevisiae deletion strains, locus YMR129W, hits give low values): 0.973
normalized growth (S. cerevisiae deletion strains, locus YMR205C, strain PFK2, hits give low values): 0.937
normalized growth (S. cerevisiae deletion strains, locus YMR223W, strain ubp8, hits give low values): 0.997
normalized growth (S. cerevisiae deletion strains, locus YMR231W, strain pep5, hits give low values): 0.981
normalized growth (S. cerevisiae deletion strains, locus YMR307W, strain GAS1, hits give low values): 0.85
normalized growth (S. cerevisiae deletion strains, locus YNL067W, strain RPL9B, hits give low values): 0.997
normalized growth (S. cerevisiae deletion strains, locus YNL071W, strain lat1, hits give low values): 0.981
normalized growth (S. cerevisiae deletion strains, locus YNL128W, strain TEP1, hits give low values): 1.01
normalized growth (S. cerevisiae deletion strains, locus YNL153C, strain GIM3, hits give low values): 0.988
normalized growth (S. cerevisiae deletion strains, locus YNL183C, strain NPR1, hits give low values): 0.82 (active)
normalized growth (S. cerevisiae deletion strains, locus YNL209W, strain ssb2, hits give low values): 0.977
normalized growth (S. cerevisiae deletion strains, locus YNL233W, strain BNI4, hits give low values): 1
normalized growth (S. cerevisiae deletion strains, locus YNL248C, strain rpa49, hits give low values): 1.01
normalized growth (S. cerevisiae deletion strains, locus YNL250W, strain rad50, hits give low values): 0.979
normalized growth (S. cerevisiae deletion strains, locus YNL271C, strain bni1, hits give low values): 0.978
normalized growth (S. cerevisiae deletion strains, locus YNL298W, strain CLA4, hits give low values): 0.956
normalized growth (S. cerevisiae deletion strains, locus YNL307C, strain MCK1, hits give low values): 0.985
normalized growth (S. cerevisiae deletion strains, locus YNL322C, strain KRE1 (second series), hits give low values): 0.965
normalized growth (S. cerevisiae deletion strains, locus YNL322C, strain KRE1, hits give low values): 0.968
normalized growth (S. cerevisiae deletion strains, locus YNR049C, strain mso1, hits give low values): 0.988
normalized growth (S. cerevisiae deletion strains, locus YNR052C, strain pop2, hits give low values): 0.997
normalized growth (S. cerevisiae deletion strains, locus YOL012C, strain htz1): 1.44
normalized growth (S. cerevisiae deletion strains, locus YOL147C, strain pex11, hits give low values): 0.977
normalized growth (S. cerevisiae deletion strains, locus YOR001W, strain rrp6, hits give low values): 0.972
normalized growth (S. cerevisiae deletion strains, locus YOR061W, strain CKA2, hits give low values): 0.983
normalized growth (S. cerevisiae deletion strains, locus YOR069W, strain VPS5, hits give low values): 0.973
normalized growth (S. cerevisiae deletion strains, locus YOR070C, strain gyp1, hits give low values): 0.974
normalized growth (S. cerevisiae deletion strains, locus YOR080W, strain dia2, hits give low values): 0.972
normalized growth (S. cerevisiae deletion strains, locus YOR083W, strain WHI5, hits give low values): 1
normalized growth (S. cerevisiae deletion strains, locus YOR106W, strain vam3, hits give low values): 1
normalized growth (S. cerevisiae deletion strains, locus YOR136W, strain idh2, hits give low values): 0.985
normalized growth (S. cerevisiae deletion strains, locus YOR144C, strain elg1, hits give low values): 0.981
normalized growth (S. cerevisiae deletion strains, locus YOR184W, strain ser1, hits give low values): 0.989
normalized growth (S. cerevisiae deletion strains, locus YOR231W, strain MKK1, hits give low values): 0.809 (active)
normalized growth (S. cerevisiae deletion strains, locus YOR265W, strain rbl2, hits give low values): 0.967
normalized growth (S. cerevisiae deletion strains, locus YOR270C, strain vph1, hits give low values): 1
normalized growth (S. cerevisiae deletion strains, locus YOR290C, strain snf2, hits give low values): 0.969
normalized growth (S. cerevisiae deletion strains, locus YOR316C, strain cot1, hits give low values): 0.972
normalized growth (S. cerevisiae deletion strains, locus YPL051W, strain arl3, hits give low values): 0.967
normalized growth (S. cerevisiae deletion strains, locus YPL078C, strain atp4, hits give low values): 0.993
normalized growth (S. cerevisiae deletion strains, locus YPL106C, strain sse1, hits give low values): 0.933
normalized growth (S. cerevisiae deletion strains, locus YPL240C, strain hsp82, hits give low values): 0.978
normalized growth (S. cerevisiae deletion strains, locus YPL241C, strain CIN2, hits give low values): 0.971
normalized growth (S. cerevisiae deletion strains, locus YPL256C, strain CLN2, hits give low values): 0.838
normalized growth (S. cerevisiae deletion strains, locus YPR119W, strain clb2, hits give low values): 0.965
normalized growth (S. cerevisiae deletion strains, locus YPR141C, strain kar3, hits give low values): 0.957
normalized growth (S. cerevisiae deletion strains, locus YPR163C, strain tif3, hits give low values): 1.01
normalized growth (S. cerevisiae deletion strains, locus YPR167C, strain met16, hits give low values): 0.987
normalized growth (S. cerevisiae deletion strains, strain wtn01, hits give low values): 0.956
normalized growth (S. cerevisiae strains, strain wild type, hits give low values): 0.974
